Calpain2 inh: inhibitors of pig calpain II, primary screen, biochemical, fluorogenic peptide substrate, 1536-well. 220,000 compounds, 0.37% hits. purified calpain II, 30 min. inhibition, % at 16 µM;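 active = inhibition above about 50%, limit read from the data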
TNF death inh: inhibitors of TNF-alpha triggered necroptosis, primary screen, cell-based, Jurkat FADD-/-, single concentration; activation (protection from cell death), % at 10 µM; 220,000 compounds, 0.068% hits; Jurkat FADD-/- TNF necroptosis rescue, ATP luminescence, 24 h; 0 = TNF only, 100 = no-TNF cells;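 active = activation, meaning protection from cell death, of at least 50% relative to plate controls; inactive = activation below 50%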;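 note: necroptosis triggered by 40 ng/mL TNF-alpha added together with compound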
L929 necroptosis: inhibitors of zVAD-triggered necroptosis, primary screen, L929 cells; viability rescue, % at 10 µM; L929 zVAD necroptosis rescue, ATP luminescence, 24 h; with zVAD 60 µM; 220,000 compounds, 0.38% hits;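 active = activation, scaled between plate controls, above about 75%, limit read from the data; inactive = activation under that limit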;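 note: 0% = zVAD with DMSO and 100% = DMSO alone without zVAD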
14-3-3 Bad PPI: inhibitors of 14-3-3 zeta/Bad binding, primary screen, biochemical, TR-FRET, bovine 14-3-3 zeta; inhibition, % at 21.7 µM; TR-FRET 14-3-3zeta/Dy647-pBad peptide displacement, 1 h; 14-3-3 protein zeta/delta (Bos taurus), P63103; 220,000 compounds, 0.71% hits;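 active = inhibition above about 70%, limit read from the data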;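 note: 0% = full 14-3-3 plus peptide FRET controls and 100% = background without 14-3-3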
Target sequence (P63103 whole entry, looked up): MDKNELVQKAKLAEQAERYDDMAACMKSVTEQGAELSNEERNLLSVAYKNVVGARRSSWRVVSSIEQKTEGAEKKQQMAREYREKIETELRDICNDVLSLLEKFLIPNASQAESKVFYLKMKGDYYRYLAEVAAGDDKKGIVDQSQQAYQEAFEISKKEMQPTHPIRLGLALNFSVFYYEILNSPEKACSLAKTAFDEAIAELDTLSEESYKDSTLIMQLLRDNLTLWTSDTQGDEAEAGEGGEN
ROMK primary: ROMK potassium channel modulators, primary screen, cell-based, thallium flux, MLSMR library | Tet-inducible ROMK, thallium flux fluorescence; actives lie on both sides | 130,000 compounds, 2% hits | B-score at 10 µM | ATP-sensitive inward rectifier potassium channel 1 (Homo sapiens), P48048;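 active = signal ratio slope over the read window, or its plate-corrected B-score, at least 3 SD from the plate mean, either direction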;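 note: B-score of the F/F0 ratio slope over 7 to 12 s after thallium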
Efa HMGR inh: inhibitors of E. faecalis class II HMGR, primary screen, biochemical, Enterococcus faecalis; HMG-CoA reductase (Enterococcus faecalis, mvaE); AID 1066, 2008; 190,000 compounds, 0.41% hits; purified E. faecalis HMGR, NADPH absorbance 340 nm kinetic; inhibition, % at 10 µM;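 active = inhibition above a set limit, the median over all tested compounds plus 3 SD, cut at about 9.5% in these data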;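 note: enzyme runs in reverse so mevalonate oxidation gives rising NADPH absorbance; 0% = complete reaction with DMSO and 100% = background rate lacking mevalonate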
ROMK hit retest: ROMK channel modulator hit retest, confirmation, cell-based, thallium flux, duplicate, resupplied hits | shares compounds with ROMK primary | fluorescence ratio; active compounds read low | normalized thallium flux (F/F0 slope) at 10 µM | 3,000 compounds, 54% hits | AID 1917, 2009;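 active = Flux at 10 µM at least 3 SD below or above vehicle control mean in one or both replicates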
Numbers without * were called inactive; i = inactive; ? = inconclusive; / = no result shown; ! = a repeat was not active. The list is not random: actives were taken first. Their share in the collection is about 3%.

SMILES	Calpain2 inh	TNF death inh	L929 necroptosis	14-3-3 Bad PPI	ROMK primary	Efa HMGR inh	ROMK hit retest
OCCNC(=S)Nc1cc(Cl)cc(Cl)c1	20	1	0	-12	/	/	/
CC(C)CCOC(=O)C[N+](C)(C)CCOC1CC2CCC1(C)C2(C)C (centres undefined)	17	0	1	-9	-4.1*	0	0.052*
CC(C)CCNC(=O)CCS(=O)(=O)c1cccc2nonc12	-7	2	3	-10	/	-5	/
CC(=O)c1cccc(Nc2nc(-c3cccc([N+](=O)[O-])c3)cs2)c1	-23	-10	0	51	/	3	/
CC1(CC(=O)N/N=C/c2cc([N+](=O)[O-])c(O)cc2O)OCCO1	6	2	3	-1	0.7	3	0.081
CCOC(=O)C1C(c2ccc(O)c(O)c2)NC(=S)NC1(O)C(F)(F)F (centres undefined)	-9	0	1	-18	0	-1	/
CCOc1cc2c(cc1OCC)C(c1ccccc1OC)OC(=O)C2 (centres undefined)	-2	0	/	4	0.15	-3	/
Cc1c(Nc2cc(Cl)c3nonc3c2[N+](=O)[O-])c(=O)n(-c2ccccc2)n1C	-4	-14	-5	-9	-4.4*	2	0.04*
CC(O)CNc1nc2ccccc2n1CC(=O)NC12CC3CC(CC(C3)C1)C2 (centres undefined)	-37	3	7	-5	-2.7*	1	0.066*
O=C(Nc1nccs1)c1cc(Cl)nc2ccccc12	13	1	3	1	/	/	0.078
Cc1sc2cc3c(c(C(=O)c4ccccc4)[n+]2c1C)-c1cccc2cccc-3c12	-43	0	3	-22	-3.1*	-9	0.055*
COc1cccc(-c2c(C#N)c(N)nc3c2c(=O)nc2sccn23)c1	22	1	-1	-2	0.091	-3	/
CC(=O)c1c(C)[nH]c(C(=O)Nc2nc(-c3ccc(Cl)cc3)cs2)c1C	-32	1	0	-10	0.79	4	/
Brc1ccc(NC2=Nc3ccccc3CC2)cc1	-1	0	0	13	/	-6	0.08
CN1CCN(C2=CC3=CC(=C(C#N)C#N)CCC3CC2)CC1 (centres undefined)	46	2	1	-25	/	4	/
CCOC(=O)CC1CCCCN1Cc1nc(-c2ccc(F)c(OC)c2)oc1C (centres undefined)	15	0	0	-15	-3*	7	0.06*
c1cc2c3c(cccc3c1)C(N1CCN(C3=Nc4cccc5cccc3c45)CC1)=N2	/	-17	0	/	/	/	/
O=C1c2ccccc2NC(c2ccc(-c3cccc([N+](=O)[O-])c3)o2)N1O (centres undefined)	0	-1	1	14	-3.6*	2	0.061*
O=c1/c(=C/c2ccc(O)c([N+](=O)[O-])c2)sc2nc3ccccc3n12	3	3	0	1	1	3	/
COc1cccc(CNCCNC(=O)c2ccco2)c1OC	-45	0	-1	15	2.9*	-1	0.078
COC(=O)c1nnn(-c2nc(N3CCOCC3)nc(N3CCOCC3)n2)c1C	6	2	13	-10	-0.021	1	/
CC(C)(C)N/C=C(\C#N)S(=O)(=O)c1ccc(Br)cc1	-9	-1	0	3	/	/	/
Cc1ccc(O)c(C(=O)c2cnn(C(=O)Cc3csc(C)n3)c2)c1	-7	-3	-1	14	-6.7*	-2	0.078
NC1=NC(=O)C(CC(=O)c2ccc(Cl)cc2)S1 (centres undefined)	21	3	1	-2	/	-6	/
CC(C)CC(C(=O)N1CCc2ccccc2C1)N1C(=O)c2ccccc2C1=O (centres undefined)	-14	-2	0	-1	-3.5*	0	0.057*
SMILES	Calpain2 inh	TNF death inh	L929 necroptosis	14-3-3 Bad PPI	ROMK primary	Efa HMGR inh	ROMK hit retest
CC1=CC(C)(C)N(S(=O)(=O)c2ccc(C)cc2)c2ccccc21	16	-18	-1	8	3.2*	1	0.086
O=C(O)c1ccc(-c2nc(-c3cccc(C(F)(F)F)c3)cs2)cc1	29	-4	54	7	3.1*	-1	0.087
Cc1n[nH]c(=S)n(NC(=O)CC(=O)Nn2c(=S)[nH]nc(C)c2=O)c1=O	21	0	1	-20	-0.86	2	/
CC1(C)CC(=O)C(C=NCCN2CCN(C3CC(=O)N(c4ccc(Cl)c(Cl)c4)C3=O)CC2)=C(O)C1 (centres undefined)	-38	0	11	-6	-6.7*	3	0.077
CCC1CCCCN1C(=O)CSc1nc2ccsc2c(=O)n1Cc1ccccc1 (centres undefined)	18	-3	-1	-5	-3.1*	2	0.059*
COc1nccnc1NS(=O)(=O)c1ccc(N=Cc2c(C)[nH]n(-c3ccc(Cl)cc3)c2=O)cc1	-30	-5	0	-4	/	0	/
O=C(Cn1cnc([N+](=O)[O-])n1)NCc1ccccc1	-35	4	0	-3	-0.28	2	/
O=C(c1cc2c(s1)-c1ccccc1S(=O)(=O)C2)N1CCN(Cc2ccccc2)CC1	-19	-10	0	9	/	-2	/
O=S(=O)(NCc1cccnc1)c1ccccc1	-20	0	0	-2	-0.0025	-3	/
CC(=O)c1ccc(OC(=O)c2cc3ccccc3oc2=O)cc1	-13	0	1	13	-1	6	/
CCN(CC)c1ccc(/C=c2\sc3nc4ccccc4n3c2=O)c(O)c1	-314	-5	1	-23	-4.8*	7	0.03*
O=C(COC(=O)C1CC2C=CC1C2)Nc1cccc(S(=O)(=O)N2CCCCCC2)c1 (centres undefined)	19	2	1	4	-0.86	-4	/
O=C(CS(=O)(=O)Cc1ccccc1)N1CCN(c2cccc(C(F)(F)F)c2)CC1	-55	0	-1	0	-3.2*	3	?
CCOc1ccc(Nc2nc3ccccc3c(=O)s2)cc1	-2	2	0	3	/	/	/
CCCCCCOC(=O)C[N+](C)(C)CCOC1CC2CCC1(C)C2(C)C (centres undefined)	-27	-14	0	0	/	1	0.045*
COc1ccc(CCC(=O)O)c(O)c1	-31	0	0	0	/	/	/
COC(=O)Cn1c2ccccc2c2nc(=O)cc(C)n21	-6	1	1	-3	-0.81	-4	/
Cc1cccn2c(=O)c3cc(C(=O)NCCN4CCOCC4)c(=N)n(CCc4ccccc4)c3nc12	i	4	-1	6	-2.8*	-5	0.063*

Screens: PubChem, several laboratories
